We go through 3 molecules from PubChem BioAssay (EPA / NIEHS).

Common to all, as to conditions: mRNA level, 48 h; actives raise or lower the signal
Read-out in test [1]: Protein phosphatase 2A (PPP2R4), PTPA (gene 5524)
In words: LTEA_HepaRG_PPP2R4: Life Technologies and Expression Analysis (LTEA) Assay for Protein phosphatase 2A (PPP2R4) using HepaRG (AID 2283522). The method in brief: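 Gene-expression endpoint in HepaRG hepatic cells: 48 h treatment across eight half-log concentrations up to 100 uM in 0.5% DMSO. PPP2R4 mRNA by qRT-PCR, normalized to three endogenous control genes.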

Read-out in test [2]: Phosphatase and tensin (PTEN), PTEN (gene 5728)
In words: LTEA_HepaRG_PTEN: Life Technologies and Expression Analysis (LTEA) Assay for Phosphatase and tensin (PTEN) using HepaRG (AID 2283523). In outline:
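Read-out is PTEN transcript level by multiplexed TaqMan qRT-PCR after 48 h chemical treatment of human HepaRG cultures in serum-free induction medium. Concentrations spanned 100 uM downward in half-log steps, 0.5% DMSO throughout; activity fitted in both directions against vehicle.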

Read-out in test [3]: solute carrier (SLC22A1), SLC22A1 (gene 6580)
The experiment in a line: LTEA_HepaRG_SLC22A1: Life Technologies and Expression Analysis (LTEA) Assay for solute carrier (SLC22A1) using HepaRG (AID 2283524). The method in brief: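 HepaRG (human liver line), 48 h dosing in serum-free induction medium; 8 conc., half-log down from 100 uM, 0.5% DMSO vehicle, duplicates. Endpoint: SLC22A1 mRNA, qRT-PCR, housekeeping-normalized; gain/loss fit vs DMSO.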

Read-out in test [4]: Pyruvate Dehydrogenase Kinase 4 (PDK4), PDK4 (gene 5166)
The experiment in a line: LTEA_HepaRG_PDK4: Life Technologies and Expression Analysis (LTEA) Assay for Pyruvate Dehydrogenase Kinase 4 (PDK4) using HepaRG (AID 2283525). In outline: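 In this multiplexed human HepaRG expression assay, cells are treated 48 h with test chemicals across an eight-point range starting at 100 uM. PDK4 mRNA changes, normalized to ACTB/GAPDH/POLR2A, are fitted in both directions relative to vehicle.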

Read-out in test [5]: NAD(P)H dehydrogenase [quinone] 1 (NQO1), NQO1 (gene 1728)
In words: LTEA_HepaRG_NQO1: Life Technologies and Expression Analysis (LTEA) Assay for NAD(P)H dehydrogenase [quinone] 1 (NQO1) using HepaRG (AID 2283526). The method in brief:
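Human HepaRG hepatic cells received chemicals for 48 h in serum-free induction medium with 0.5% DMSO, up to 100 uM. Expression was assessed by TaqMan qRT-PCR against housekeeping controls and fitted bidirectionally against DMSO.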

Read-out in test [6]: Nuclear factor erythroid 2-related factor 2 (Homo sapiens) (UniProt Q16236)
The experiment in a line: LTEA_HepaRG_NFE2L2: Life Technologies and Expression Analysis (LTEA) Assay for Nuclear factor erythroid 2-related factor 2 (NFE2L2) Transcription Factor using HepaRG (AID 2283527). In outline: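 Transcript level of NFE2L2 is the read-out, measured by microfluidic TaqMan qRT-PCR and normalized to three housekeeping genes. Human HepaRG cultures received test chemical for 48 h at up to 100 uM in half-log steps. Gain or loss of signal is fitted relative to 0.5% DMSO.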

Read-out in test [7]: succinate dehydrogenase complex iron sulfur subunit B (SDHB), SDHB (gene 6390)
In words: LTEA_HepaRG_SDHB: Life Technologies and Expression Analysis (LTEA) Assay for succinate dehydrogenase complex iron sulfur subunit B (SDHB) using HepaRG (AID 2283528). In outline: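 SDHB transcript level read by TaqMan qRT-PCR, housekeeping-normalised (ACTB, GAPDH, POLR2A), after 48 h chemical treatment of plated HepaRG cells; eight concentrations top 100 uM, half-log steps, 0.5% DMSO, duplicates; fitted both directions against DMSO.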

Read-out in test [8]: Signal transducer and activator of transcription 3 (Homo sapiens) (UniProt P40763)
The experiment in a line: LTEA_HepaRG_STAT3: Life Technologies and Expression Analysis (LTEA) Assay for Signal transducer and activator of transcription (STAT3) using HepaRG (AID 2283529). In outline:
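Read-out is STAT3 mRNA level by qRT-PCR, normalized to three housekeeping genes, in human HepaRG liver cells treated for 48 h. Concentrations ran from 100 uM downward in half-log steps; curves were fitted for gain or loss relative to 0.5% DMSO.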

Read-out in test [9]: solute carrier (SLCO1B1), SLCO1B1 (gene 10599)
In words: LTEA_HepaRG_SLCO1B1: Life Technologies and Expression Analysis (LTEA) Assay for solute carrier (SLCO1B1) using HepaRG (AID 2283530). In outline:
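Differentiated human HepaRG cells were exposed for 48 h in serum-free induction medium to eight half-log concentrations, top 100 uM, in 0.5% DMSO. SLCO1B1 mRNA was measured by qRT-PCR, normalized to ACTB, GAPDH and POLR2A, and fitted bidirectionally against DMSO.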

Read-out in test [10]: sulfotransferase 2A1 (SULT2A1), SULT2A1 (gene 6822)
In words: LTEA_HepaRG_SULT2A1: Life Technologies and Expression Analysis (LTEA) Assay for sulfotransferase 2A1 (SULT2A1) using HepaRG (AID 2283531). The method in brief:
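HepaRG human liver cells, 48 h exposure in serum-free induction medium to 8 half-log concentrations topping at 100 µM (0.5% DMSO), duplicate wells. SULT2A1 mRNA measured by TaqMan qRT-PCR, normalized to ACTB/GAPDH/POLR2A; bidirectional fit against DMSO.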

Read-out in test [11]: Transforming Growth Factor (TGFB1), TGFB1 (gene 7040)
In words: LTEA_HepaRG_TGFB1: Life Technologies and Expression Analysis (LTEA) Assay for Transforming Growth Factor (TGFB1) Transporter using HepaRG (AID 2283533). In outline: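 Differentiated HepaRG cells exposed 48 hr in serum-free induction medium to eight half-log concentrations up to 100 uM (0.5% DMSO), duplicate; TGFB1 mRNA by TaqMan qRT-PCR normalised to ACTB, GAPDH, POLR2A; bidirectional fit against DMSO.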

Read-out in another test: TIMP1, TIMP1 (gene 7076)
In words: LTEA_HepaRG_TIMP1: Life Technologies and Expression Analysis (LTEA) Assay for TIMP1 using HepaRG (AID 2283534).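 Note: TaqMan qRT-PCR signal normalized to ACTB GAPDH and POLR2A housekeeping genes.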 In outline:
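Differentiated HepaRG cells exposed 48 h in serum-free induction medium, duplicates, eight half-log concentrations from 100 uM in 0.5% DMSO. TIMP1 mRNA by qRT-PCR normalized to ACTB, GAPDH, POLR2A; bidirectional fitting against DMSO.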

Read-out in test [12]: Tumor necrosis factor receptor 1 (TNFRSF1A), TNFRSF1A (gene 7132)
The experiment in a line: LTEA_HepaRG_TNFRSF1A: Life Technologies and Expression Analysis (LTEA) Assay for Tumor necrosis factor receptor 1 (TNFRSF1A) using HepaRG (AID 2283535). The method in brief: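 Differentiated HepaRG cells in serum-free induction medium, exposed 48 h in duplicate to 8 half-log concentrations up to 100 uM in 0.5% DMSO. TNFRSF1A mRNA by Fluidigm TaqMan qRT-PCR, normalized to ACTB, GAPDH, POLR2A; bidirectional fit.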

Read-out in test [13]: UDP glucuronosyltransferase (UGT1A1), UGT1A1 (gene 54658)
The experiment in a line: LTEA_HepaRG_UGT1A1: Life Technologies and Expression Analysis (LTEA) Assay for UDP glucuronosyltransferase (UGT1A1) using HepaRG (AID 2283538). In outline: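 Human liver HepaRG cultures receive test chemical for 48 h, up to 100 uM in 0.5% DMSO, with phenobarbital induction controls. UGT1A1 mRNA is measured by qRT-PCR and normalized to ACTB, GAPDH and POLR2A.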

Read-out in test [14]: UDP glucuronosyltransferase (UGT1A6), UGT1A6 (gene 54578)
The experiment in a line: LTEA_HepaRG_UGT1A6: Life Technologies and Expression Analysis (LTEA) Assay for UDP glucuronosyltransferase (UGT1A6) using HepaRG (AID 2283539). The method in brief: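 Differentiated HepaRG cells, ~100,000/well, were exposed for 48 h in serum-free induction medium with 0.5% DMSO to 8-point half-log series topping at 100 uM, in duplicate. mRNA measured by Fluidigm TaqMan qRT-PCR, normalized to ACTB, GAPDH and POLR2A.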

Read-out in test [15]: X-box binding protein 1 (XBP1), XBP1 (gene 7494)
In words: LTEA_HepaRG_XBP1: Life Technologies and Expression Analysis (LTEA) Assay for X-box binding protein 1 (XBP1) using HepaRG (AID 2283540). In outline:
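Differentiated human HepaRG cells in serum-free induction medium exposed 48 h in duplicate to eight half-log concentrations up to 100 uM in 0.5% DMSO. XBP1 mRNA measured by Fluidigm TaqMan qRT-PCR, normalized to ACTB, GAPDH, POLR2A; bidirectional fitting against DMSO.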

Read-out in test [16]: Transforming Growth Factor (TGFA), TGFA (gene 7039)
The experiment in a line: LTEA_HepaRG_TGFA: Life Technologies and Expression Analysis (LTEA) Assay for Transforming Growth Factor (TGFA) using HepaRG (AID 2283532). The method in brief:
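HepaRG (human liver line), 48 h exposure, 8 conc. half-log down from 100 uM, 0.5% DMSO vehicle, duplicates; serum-free induction medium. TGFA mRNA by TaqMan qRT-PCR, ACTB/GAPDH/POLR2A normalization; gain/loss fit vs DMSO.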

Read-out in test [17]: Cellular tumor antigen p53 (Homo sapiens) (UniProt P04637)
The experiment in a line: LTEA_HepaRG_TP53: Life Technologies and Expression Analysis (LTEA) Assay for Tumor Protein P53 (TP53) using HepaRG (AID 2283537). The method in brief:
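TP53 transcript measured by qRT-PCR, normalized to three housekeeping genes, after 48 h treatment of human HepaRG cultures with chemicals from 100 uM downward in half-log steps (0.5% DMSO vehicle, serum-free induction medium). Up- or down-regulation fitted against DMSO.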

Read-out in test [18]: Thyroid Hormone Responsive (THRSP), THRSP (gene 7069)
The experiment in a line: LTEA_HepaRG_THRSP: Life Technologies and Expression Analysis (LTEA) Assay for Thyroid Hormone Responsive (THRSP) using HepaRG (AID 2283536). In outline: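 mRNA induction or loss relative to 0.5% DMSO vehicle was fitted bidirectionally across an eight-point curve whose highest exposure was 100 uM. Human HepaRG liver cells received chemicals in duplicate over 48 h before RNA extraction.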

Activity calls are given as the source filed them. Rule for the calls: active = hit-call score of the fitted dose curve at least 0.9, where 1 is the maximum; inactive = score below 0.9.

Chain of Signal transducer and activator of transcription 3 (Homo sapiens) (P40763 whole entry, looked up): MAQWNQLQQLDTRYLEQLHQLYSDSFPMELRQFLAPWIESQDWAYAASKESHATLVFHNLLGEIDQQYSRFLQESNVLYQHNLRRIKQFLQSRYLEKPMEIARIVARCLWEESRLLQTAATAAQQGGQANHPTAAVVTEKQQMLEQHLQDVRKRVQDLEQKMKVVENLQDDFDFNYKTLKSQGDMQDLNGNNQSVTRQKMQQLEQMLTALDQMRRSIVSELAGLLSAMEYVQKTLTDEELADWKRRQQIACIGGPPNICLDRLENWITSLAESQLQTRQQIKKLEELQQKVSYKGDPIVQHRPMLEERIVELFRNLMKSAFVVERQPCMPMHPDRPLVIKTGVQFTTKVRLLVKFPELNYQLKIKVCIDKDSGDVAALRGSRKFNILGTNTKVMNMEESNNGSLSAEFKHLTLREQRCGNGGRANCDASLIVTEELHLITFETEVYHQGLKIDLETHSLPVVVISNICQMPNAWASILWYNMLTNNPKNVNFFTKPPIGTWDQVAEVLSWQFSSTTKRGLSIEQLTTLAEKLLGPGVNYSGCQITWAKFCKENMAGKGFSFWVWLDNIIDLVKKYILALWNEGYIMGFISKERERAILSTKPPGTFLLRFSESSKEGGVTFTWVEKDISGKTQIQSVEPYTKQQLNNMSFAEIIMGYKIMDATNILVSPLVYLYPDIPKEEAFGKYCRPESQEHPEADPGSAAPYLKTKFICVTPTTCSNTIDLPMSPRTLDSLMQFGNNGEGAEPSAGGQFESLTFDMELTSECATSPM
Chain of Nuclear factor erythroid 2-related factor 2 (Homo sapiens) (Q16236 whole entry, looked up): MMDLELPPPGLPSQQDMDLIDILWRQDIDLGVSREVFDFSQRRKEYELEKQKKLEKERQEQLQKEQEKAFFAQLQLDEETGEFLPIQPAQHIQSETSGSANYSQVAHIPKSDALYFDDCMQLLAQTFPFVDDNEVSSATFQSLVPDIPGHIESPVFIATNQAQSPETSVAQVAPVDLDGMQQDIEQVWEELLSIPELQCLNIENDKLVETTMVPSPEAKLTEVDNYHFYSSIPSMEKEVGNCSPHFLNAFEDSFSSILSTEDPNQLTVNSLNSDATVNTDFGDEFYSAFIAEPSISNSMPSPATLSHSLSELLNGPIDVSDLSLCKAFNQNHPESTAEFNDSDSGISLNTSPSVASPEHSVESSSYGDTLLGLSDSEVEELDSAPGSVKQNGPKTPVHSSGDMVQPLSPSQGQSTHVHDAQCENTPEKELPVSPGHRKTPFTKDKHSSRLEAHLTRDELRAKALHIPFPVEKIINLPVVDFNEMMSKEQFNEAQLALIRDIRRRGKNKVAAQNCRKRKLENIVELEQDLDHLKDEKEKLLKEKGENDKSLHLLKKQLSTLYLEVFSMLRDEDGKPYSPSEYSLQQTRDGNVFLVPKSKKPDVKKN
Chain of Cellular tumor antigen p53 (Homo sapiens) (P04637 whole entry, looked up): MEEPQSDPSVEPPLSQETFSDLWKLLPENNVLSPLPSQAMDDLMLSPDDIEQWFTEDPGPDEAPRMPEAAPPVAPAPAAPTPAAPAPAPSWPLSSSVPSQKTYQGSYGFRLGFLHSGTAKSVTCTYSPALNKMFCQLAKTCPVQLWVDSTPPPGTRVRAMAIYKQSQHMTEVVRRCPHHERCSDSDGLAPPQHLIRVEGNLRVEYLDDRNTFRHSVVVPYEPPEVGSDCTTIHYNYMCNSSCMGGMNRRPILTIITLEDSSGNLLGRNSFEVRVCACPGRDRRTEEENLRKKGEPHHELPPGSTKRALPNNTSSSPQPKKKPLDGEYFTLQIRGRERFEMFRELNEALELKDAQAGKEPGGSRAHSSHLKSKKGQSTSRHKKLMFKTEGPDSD

On to `COCc1nnc(-c2ccc[n+]([O-])c2)n1-c1c(Cl)c(Cl)cc2[nH]c(=O)c(=O)[nH]c12`, for which the molecule was called inactive in [1], in [2], in [3], in test [4], in [5] and in test [6]. For the same molecule, the outcome in test [7] was “inactive”; in test [8], “inactive”; in test [9], “inactive”; in test [10], “inactive”; in test [11], “inactive”; with TIMP1, TIMP1 (gene 7076), “inactive”. The molecule was called inactive in test [12], in test [13], in test [14] and in test [15].
For the molecule `CC(C)c1nnc2ccc(-c3ocnc3-c3cc(F)ccc3F)cn12`, the molecule was called inactive in test [1], in [2], in test [4], in test [5], in test [7] and in test [8]. The outcome in test [16] is “inactive”; in test [11] it was “inactive”; with TIMP1, TIMP1 (gene 7076), “inactive”; in [12], “inactive”; in [17], “inactive”. Also, the AC50 in test [3] is 15.4 µM (active); in test [9], 50 µM (active); in [10], 94 µM (active); in test [13], 0.836 µM (active); in test [14] it was 80.3 µM (active); in [15], 39 µM (active).
Regarding `OC[C@H]1O[C@@H]2O[C@H]3[C@H](O)[C@@H](O)[C@@H](O[C@H]4[C@H](O)[C@@H](O)[C@@H](O[C@H]5[C@H](O)[C@@H](O)[C@@H](O[C@H]6[C@H](O)[C@@H](O)[C@@H](O[C@H]7[C@H](O)[C@@H](O)[C@@H](O[C@H]1[C@H](O)[C@H]2O)O[C@@H]7CO)O[C@@H]6CO)O[C@@H]5CO)O[C@@H]4CO)O[C@@H]3CO`, the molecule was called inactive in test [1], in [2], in test [3], in [4], in test [5] and in test [6]. Besides, the outcome in test [7] was “inactive”; in test [8], “inactive”; in [9], “inactive”; in test [10], “inactive”; in test [11], “inactive”; in the test with TIMP1, TIMP1 (gene 7076) it was “inactive”. The call in test [12], in test [18], in test [13], in test [14] and in test [15] was inactive.

By AC50 is commonly meant the concentration giving half of the maximal activity seen.
